The source of these data is PubChem BioAssay (NCI).

Each structure is given as a SMILES string. About 79,000 compounds went through this panel and 15% of them were active in at least one assay; those are over-represented in the sample as a whole. The source made the active and inactive calls. Cut-off read from the data, not from the text of the source: active = growth inhibition above about 70%; inactive = the rest.

The nature of one test: NCI Yeast Anticancer Drug Screen. Data for the rad50 strain (AID 155).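 Note: 0% = growth of vehicle-only cultures of the same strain.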 Conditions: S. cerevisiae rad50 strain growth inhibition; at 5.0 µM (retest, dose inferred, filed as 0.5); active compounds read high. Summed up:
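Cells are treated with compound, grown, and their growth is then scored against vehicle-only cultures of the same repair-deficient yeast strain.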
On to `O=[N+]([O-])c1cccc(SC(Cl)(Cl)Cl)c1`, for which the growth inhibition is 8% (inactive).

For `COc1cc(/C=C(/C)[N+](=O)[O-])ccc1O`, the growth inhibition is 90% (active).

`CCC[CH2][Sn]1([CH2]CCC)[O]CC(CN2CCOCC2)[O]1` (centres undefined): the growth inhibition was 27% (inactive).

Turning to `O=C1CN2CCCCC2CN1` (centres undefined), the growth inhibition was -159% (inactive).

In the case of `CCC[CH2][Sn]([CH2]CCC)([O]C(=O)CCC(C)=O)[O]C(=O)CCC(C)=O`, the growth inhibition is 73% (active).

As to `C[CH2][Sn]([F])([CH2]C)[CH2]C`, the growth inhibition was 8% (inactive).

Take `CN(C)CCBr`: the growth inhibition is 86% (active).

`O=[N+]([O-])c1ccc2c3c(cccc13)CC2`: the growth inhibition was 15% (inactive).

On to `CC1=CC2CC(C)=C(CC[C@]3(C)CC[C@H]([C@@H](C)C(=O)O)OO3)C(C)(C)C2CC1` (some centres undefined), for which the growth inhibition is 41% (inactive).

In the case of `ClC(CN1CCCCC1)C(Cl)c1ccccc1` (centres undefined), the growth inhibition is 6% (inactive).

For `CCOC(=O)c1ccc(N=Cc2ccc(N(CCCl)CCCl)cc2C)cc1`, the growth inhibition was -4% (inactive).

As for `CN=C(N)N/N=C(\C)c1ccc2sc3ccc(/C(C)=N/NC(N)=NC)cc3c2c1`, the growth inhibition was 49% (inactive).

`c1cc2n[pH]nc2cn1` (centres undefined): the growth inhibition was -10% (inactive).

Regarding `O=[N+]([O-])c1ccc(Br)c([N+](=O)[O-])c1`, the growth inhibition is 83% (active).

For `O=C(CBr)NC1CCCCC1`, the growth inhibition was 1% (inactive).

In the case of `CC(C)C12C=C3CCC4C(C)(C(=O)O)CCCC4(C)C3(CC1)OO2` (centres undefined), the growth inhibition was 13% (inactive).

Consider `IC(I)=C(I)I`, for which the growth inhibition was 98% (active).

As to `Clc1ccc2c(c1)C(c1ccccc1Cl)=NCC(SCCN1CCOCC1)=N2`, the growth inhibition is 56% (inactive).

Turning to `CCOP(=O)(OCC)/C(C#N)=C/c1ccc(Br)cc1`, the growth inhibition was -14% (inactive).

As for `Cc1ccc(C(=O)C2C(c3ccccc3)N2C2CCCCC2)cc1` (centres undefined), the growth inhibition is 0% (inactive).

As for `CN(C)c1ncnc2c1ncn2C1OC(CO)C2NP(=O)(N(CCCl)CCCl)OC21` (centres undefined), the growth inhibition was 1% (inactive).

In the case of `Nc1nc(N)c(-c2ccc(Cl)c(Cl)c2)c(CCc2ccc(CNC(=O)c3cccc(S(=O)(=O)F)c3)cc2)n1`, the growth inhibition is -3% (inactive).

`C[CH2][Pb]([CH2]C)([CH2]C)[O]C(=O)COc1ccc(Cl)cc1Cl`: the growth inhibition is 29% (inactive).

Take `O=C(OCC(CCl)OC(=O)C(Cl)(Cl)Cl)C(Cl)(Cl)Cl` (centres undefined): the growth inhibition is 2% (inactive).

The same test, now with this note: S. cerevisiae rad50 strain growth inhibition; at 50.0 µM (retest, dose inferred, filed as 5.0); active compounds read high.
As to `O=[N+]([O-])c1cc[n+]([O-])c2ccccc12`, the growth inhibition was 98% (active).

For the compound `COc1c[c]([Hg][O]C(C)=O)c(OC)c(NC(=O)CC(C)=O)[c]1[Hg][O]C(C)=O`, the growth inhibition was 95% (active).

Turning to `CN(C)c1ccc(C2N(Cc3ccc(N(CCCl)CCCl)cc3)CCCN2Cc2ccc(N(CCCl)CCCl)cc2)cc1`, the growth inhibition was 86% (active).

Regarding `CC(=O)c1ccc(-[n+]2c(C)cc(-c3ccccc3)cc2C)cc1`, the growth inhibition was -1% (inactive).

In the case of `[O]=[Sb]([OH])([OH])[c]1ccc(NC2OC(CO)C(O)C(O)C2O)cc1` (centres undefined), the growth inhibition was -6% (inactive).

With `CCC1CN1P(=O)(Oc1ccccc1)N1CC1CC` (centres undefined), the growth inhibition is 15% (inactive).

`CCN(CC)CC(=O)c1cc2ccccc2c2ccccc12`: the growth inhibition was 97% (active).

As for `O=C1CCCC1Cl` (centres undefined), the growth inhibition was 3% (inactive).

With `N#C[S-].[La+3].c1ccc(-c2ccccn2)nc1.c1ccc(-c2ccccn2)nc1.c1ccc(-c2ccccn2)nc1`, the growth inhibition is 98% (active).

Consider `O=c1s[se]c2ccccc12`, for which the growth inhibition is 98% (active).

`O=C(CCl)Nc1ccc(Cl)cc1`: the growth inhibition was 44% (inactive).

Take `O=C1N[C@H]2[C@H](O)[C@H](O)[C@@H](O)[C@H](O)[C@@H]2c2cc3c(c(O)c21)OCO3`: the growth inhibition was 70% (active).

Take `O=C(Nc1n[c]([Hg][Cl])[c]([Hg][Cl])s1)OCc1ccccc1`: the growth inhibition was 98% (active).

`CC[C@@]1(O)C[C@H](OC2CC(N(C)C)C(O)C(C)O2)c2c(cc3c(c2O)C(=O)c2c(O)ccc(O)c2C3=O)[C@H]1C(=O)OC` (some centres undefined): the growth inhibition was 98% (active).

`CCCCCc1cc(O)c(CCCC)c(O)c1`: the growth inhibition was 87% (active).

For `NC(=O)/C=C/c1ccc([As]=O)cc1` (centres undefined), the growth inhibition was 25% (inactive).

As for `O=[N+]([O-])c1cccc(SC(Cl)(Cl)Cl)c1`, the growth inhibition was 97% (active).

Turning to `COc1cc(/C=C(/C)[N+](=O)[O-])ccc1O`, the growth inhibition was 99% (active).

Take `CCC[CH2][Sn]1([CH2]CCC)[O]CC(CN2CCOCC2)[O]1` (centres undefined): the growth inhibition was 34% (inactive).

Consider `O=C1CN2CCCCC2CN1` (centres undefined), for which the growth inhibition was -143% (inactive).

Regarding `CCC[CH2][Sn]([CH2]CCC)([O]C(=O)CCC(C)=O)[O]C(=O)CCC(C)=O`, the growth inhibition is 98% (active).

On to `C[CH2][Sn]([F])([CH2]C)[CH2]C`, for which the growth inhibition was 75% (active).

For the compound `CN(C)CCBr`, the growth inhibition was 95% (active).

Take `O=[N+]([O-])c1ccc2c3c(cccc13)CC2`: the growth inhibition was 86% (active).

On to `CC1=CC2CC(C)=C(CC[C@]3(C)CC[C@H]([C@@H](C)C(=O)O)OO3)C(C)(C)C2CC1` (some centres undefined), for which the growth inhibition was 98% (active).
